# Reference: PubChem BioAssay (NCATS)
# Inconclusive results are not listed. Activity calls are given as the source filed them. Unless noted, how the calls were made is not given here.
# Assays:
# [1] = qHTS profiling for inhibitors of Plasmodium falciparum (DD2) proliferation (AID 743323); conditions: lower = more inhibition; at 28.7 µM (top of the series)
# How it was run: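 Parasite DNA quantified by SYBR Green fluorescence (ex 485, em 535 nm) after saponin/Triton lysis and overnight dark incubation. Cultures: 0.3% parasitemia, 2.5% hematocrit, 72 h, 37 C; data scaled between DMSO and 0.29 uM artemisinin.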
# [2] = qHTS profiling for inhibitors of Plasmodium falciparum (HB3) proliferation (AID 743324; active means well fitted curve in the direction sought with a large enough effect; an effect the other way counts as inactive or inconclusive;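 further: 100% = DMSO vehicle wells and 0% = artemisinin-treated control wells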); conditions: Plasmodium falciparum HB3 blood-stage proliferation; at 28.7 µM (top of the series)
# How it was run: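 SYBR Green fluorescence (485 ex/535 em) of lysed cultures, incubated overnight at room temperature in the dark, quantifies parasite DNA. Infected erythrocytes at 0.3% parasitemia and 2.5% hematocrit were exposed 72 h; values normalized to DMSO and 0.29 uM artemisinin controls.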
# [3] = qHTS profiling of the MIPE4 collection as inhibitors of Plasmodium falciparum (3D7) proliferation (AID 743344);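 further: scaled between DMSO vehicle wells and 0.29 µM artemisinin as full inhibition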; conditions: P. falciparum 3D7 in erythrocytes, SYBR Green DNA fluorescence, 72 h; at 28.5 µM (top of the series) unless noted
# How it was run: (§1)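 Parasite DNA was quantified by SYBR Green I fluorescence (ex 485, em 535 nm) after overnight lysis in saponin/Triton buffer at room temperature. Cultures at 0.3% parasitemia and 2.5% hematocrit were first exposed to compound for 72 h at 37 C; signals were normalised to artemisinin (0.29 uM) and vehicle wells.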
# [4] = qHTS profiling of the MIPE4 collection as inhibitors of Plasmodium falciparum (DD2) proliferation (AID 743345); conditions: P. falciparum Dd2 in erythrocytes, SYBR Green DNA, 72 h; at 28.5 µM (top of the series) unless noted
# How it was run: as §1
# [5] = qHTS profiling of the MIPE4 collection as inhibitors of Plasmodium falciparum (DD2) proliferation (Rep 2) (AID 743346); conditions: P. falciparum Dd2 in erythrocytes, SYBR Green DNA, 72 h; at 28.5 µM (top of the series) unless noted
# How it was run: as §1
# [6] = qHTS profiling of the MIPE4 collection as inhibitors of Plasmodium falciparum (HB3) proliferation (AID 743347);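 further: plate controls were DMSO vehicle wells for no effect and artemisinin wells for full effect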; conditions: P. falciparum HB3 in erythrocytes, SYBR Green DNA, 72 h; at 28.5 µM (top of the series) unless noted
# How it was run: as §1
# [7] = High-throughput drug toxicity screening in the BPDCN cell line Gen2.2 (AID 1224824); conditions: Gen2.2 BPDCN cells; at 45.8 µM (top of the series) unless noted;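 further: cells exposed to compounds for 48 h before reading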
# How it was run: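 CellTiter-Glo luminescence read after 48 h compound exposure at 37 C defines viability; percent activity set with DMSO as 100% and bortezomib (9.2 uM final) as 0%. 500 exponentially growing cells per well, RPMI plus 10% FBS.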
# [8] = High-throughput drug toxicity screening in the BPDCN cell line Cal-1 (AID 1224825); conditions: Cal-1 BPDCN cell viability, qHTS; at 45.8 µM (top of the series) unless noted
# How it was run: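 CellTiter-Glo luminescence after 48 h compound exposure; percent activity scaled with DMSO as 100% and bortezomib (9.2 uM final) as 0%. Cal-1 cells seeded at 500/well in RPMI, 10% FBS, no phenol red.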
# [9] = qHTS assay for measurement of the activity of small molecule inhibitors on Zika virus induced Caspase-3 activity in human iPSC derived neural progenitor cells (hNPCs) (AID 1224857; active means well fitted curve in the direction sought with a large enough effect; an effect the other way counts as inactive or inconclusive; further: % of control where 0% means no effect; nearly all actives have a fitted effect of over 65% in size)
# How it was run: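 Quantitative HTS format: human iPSC neural progenitors, 1 h compound pretreatment, ZIKV 2 FFU/cell for 6 h at 37 C. Percent inhibition derived from luminescent caspase-3/7 signal between uninfected and infected controls.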
# [10] = qHTS Assay for Identifying Gametocytocidal Compounds (AID 743244; active means well fitted curve in the direction sought with a large enough effect; an effect the other way counts as inactive or inconclusive; further: potency means the concentration at half of the fitted maximal effect;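 on max response: on the % scale 0 is the no-effect control and ±100 the full control effect; actives lower the fluorescent signal which means gametocytes are killed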); conditions: P. falciparum 3D7 stage III-V gametocytes, alamarBlue, 72 h; max response: stronger effect = lower value
# How it was run: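 A resazurin-based viability read-out was applied to mature P. falciparum gametocytes: 72 h compound treatment, then 24 h dye incubation, with falling fluorescence signalling gametocytocidal effect.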
# [11] = qHTS profiling for inhibitors of Plasmodium falciparum (3D7) proliferation (AID 743322);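 further: infected erythrocytes exposed to compound for 72 h before lysis; 100% = DMSO vehicle wells and 0% = 0.29 µM artemisinin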; conditions: P. falciparum 3D7 proliferation; at 28.7 µM (top of the series)
# How it was run: as §1
# [12] = qHTS assay for measurement of the activity of small molecule inhibitors on Zika virus induced Caspase-3 activity in human astrocytoma cells (AID 1224859; active means well fitted curve in the direction sought with a large enough effect; an effect the other way counts as inactive or inconclusive;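 further: plate controls were ZIKV-infected untreated cells for no effect and uninfected cells for full effect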)
# How it was run: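 Readout is luminescence from Caspase-Glo 3/7 added after a 6 h ZIKV infection (2 FFU/cell) of compound-pretreated (1 h) SNB-19 cells; data expressed as % inhibition versus uninfected and infected wells.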
Structure (SMILES),"activity, percent of control [1] [%]","remaining proliferation (% of control), lower = more inhibition [2] [%]","parasite growth, % of DMSO control [3] [%]","parasite growth remaining, % of DMSO control (lower = more inhibition) [4] [%]","parasite growth, % of control (lower = inhibition) [5] [%]","growth, % of control [6] [%]","cell viability, % of control (lower = more cytotoxic) [7] [%]",viability (% of control) [8] [%],Potency [9],Potency [10],max response [10],remaining parasite growth % (stronger effect = lower value) [11] [%],Potency [12]
Cc1[nH]nc2ccc(-c3cncc(OC[C@@H](N)Cc4ccccc4)c3)cc12,14.2,17.9,19.3,38,20.4,8.27,7.91,3.31,inactive,,,,
CN(C)CC(C)(C)CNc1nn2c(-c3ccccc3)nnc2cc1C1CCC1,,,20,21.9,40.5,48.8,13.9,3.65,inactive,,,,
CC=CC1=C(C(=O)O)N2C(=O)[C@H](NC(=O)[C@H](N)c3ccc(O)cc3)[C@@H]2SC1,,,99.8,99.9,99.4,88,52.6,89.2,inactive,,,,
c1ccc2c(CCNc3ccc(Nc4ccncc4)cc3)c[nH]c2c1,6.37,,11.1,10.6,6.39,5.7,5.37,3.61,inactive,9.35 µM (active),,,
CN1CCN(Cc2ccc(NC(=O)Nc3ccc(Oc4cc(NC(=O)C5CC5)ncn4)cc3)cc2C(F)(F)F)CC1,,,6,6.55,14.2,7.58,0.71,0.746,inactive,,,,
COc1cc2c(cc1-c1c(C)noc1C)ncc1[nH]c(=O)n([C@H](C)c3ccccn3)c12,,,67.1,97.3,86.2,74.1,65.5,7.22,inactive,,,,
COc1ccc(C=Cc2cc(OC)c(OC)c(OC)c2)cc1O,104,84.7,36,21.1,44,22.3,10.8,8.52,,,18.2% (inactive),92,inactive
CN(C)CCCN=c1c2ccccc2n(C)c2[nH]c(=O)n(C)c(=O)c12,15.1,,5.98,10.8,9.14,3,2.75,4,inactive,14.8 µM (active),,,
COC(=O)C1=C(C)NC(C)=C(C(=O)OCCN2CCN(C(c3ccccc3)c3ccccc3)CC2)C1c1cccc([N+](=O)[O-])c1 (stereo not given),,,19.8,45.6,43.1,18.9,126,108,inactive,,,,
CN1CCC(CNc2ccc3ncc(-c4cccc(OC(F)(F)F)c4)n3n2)CC1,-0.747,,5.42,6.44,10.4,8.22,11.1,7.35,inactive,9.35 µM (active),,-1.19,
CN(C)Cc1c(C(=O)NCCOc2ccc(C(=O)NO)cc2)oc2ccccc12,,,5.24,7.04,7.09,6.43,38.7,5.5,inactive,,,,
